Source: PubChem
The full list was thinned out, with hits kept by preference.
ALOX12 inhib: inhibitors of human 12-lipoxygenase (ALOX12) | purified 12-hLO, xylenol orange hydroperoxide absorbance | Potency, µM (highest dose often 57.1 µM), most hits filed as inhibitors | hit rate 0.12% among 150,000; also: nearly all actives have a fitted effect of over 55% in size
Target sequence (P18054 whole entry, looked up): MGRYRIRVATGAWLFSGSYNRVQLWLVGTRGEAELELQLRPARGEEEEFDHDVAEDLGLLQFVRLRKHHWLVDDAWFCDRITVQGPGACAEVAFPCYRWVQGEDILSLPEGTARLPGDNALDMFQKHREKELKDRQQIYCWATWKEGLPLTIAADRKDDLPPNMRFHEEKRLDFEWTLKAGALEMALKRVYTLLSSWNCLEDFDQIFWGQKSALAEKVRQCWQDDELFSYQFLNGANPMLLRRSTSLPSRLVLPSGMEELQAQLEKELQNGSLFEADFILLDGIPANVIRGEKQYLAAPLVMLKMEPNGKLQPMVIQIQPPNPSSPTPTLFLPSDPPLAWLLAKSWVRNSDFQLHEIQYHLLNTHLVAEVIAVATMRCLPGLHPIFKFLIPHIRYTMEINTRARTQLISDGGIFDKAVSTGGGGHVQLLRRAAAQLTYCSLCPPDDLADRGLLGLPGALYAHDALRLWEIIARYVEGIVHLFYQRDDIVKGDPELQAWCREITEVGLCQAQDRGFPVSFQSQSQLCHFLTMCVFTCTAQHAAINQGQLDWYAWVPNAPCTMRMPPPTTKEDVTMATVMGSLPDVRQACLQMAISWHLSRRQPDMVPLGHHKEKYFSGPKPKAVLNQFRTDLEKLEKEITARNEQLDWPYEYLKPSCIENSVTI
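Xylenol orange chromogenic assay: hydroperoxide from 12hLO oxidises Fe(II), giving red-shifted Fe(III)-XO absorbance. Conditions: 150 nM enzyme, 40 uM arachidonic acid, 25 mM Hepes pH 7.0, 0.01% Triton X-100, 30 min, room temperature.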
PNC assembly inh: perinucleolar compartment assembly inhibition. PC3M PTB-GFP, PNC prevalence imaging, 16 h; active compounds read low. AID 2417. hit rate 3.1% among 140,000. activity change (PNC), negative = inhibition, % at 10 µM;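 active = readout at or below -70, meaning at least 70% loss of cells showing the perinucleolar compartment, a nuclear body marking cancer cells; inconclusive = readout between -30 and a set limit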
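Compounds are pinned in duplicate onto adhered PC3M cells stably expressing GFP-tagged PTB and incubated 16 h at 37 C. Cells are then fixed, nuclei stained with Hoechst, and PNC-positive cells counted.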
IMPase Li inh: cell-permeable IMPase inhibitors with lithium potentiation; hit rate 0.35% among 210,000; Potency, µM (top dose mostly 59.4 µM), most hits filed as inhibitors; AID 1457; CHO-M1 cells, IP1 TR-FRET (IP-One), carbachol + lithium;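 also: IP1 builds up when IMPase is blocked and the TR-FRET signal falls; nearly all actives have a fitted effect of over 50% in size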
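CHO cells stably expressing M1 receptor (2000/well) were cultured 16–30 h, then exposed to compounds with a small lithium addition for 30 min at 37C. IP1 was measured by TR-FRET competition; AC50 from Hill fits.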
IMPase inh: cell-permeable inhibitors of inositol monophosphatase (IMPase) | P97697 | CHO-M1 cells, IP1 accumulation, HTRF TR-FRET ratio | inhibition (IP1 accumulation), % at 46.1 µM | 120,000 tested, under 10 active; active = well fitted curve in the direction sought with a large enough effect in the signal ratio, not every such curve was filed as active; inconclusive = small, poorly fitted or top-dose-only effect, or a change in a side signal; inactive = no such curve, though single readings can be large or run the other way; the % refers to the signal ratio;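 also: cells stimulated with carbachol in lithium chloride buffer; higher means more IMPase inhibition seen as more IP1 and lower FRET ratio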
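Cellular IMPase inhibition is scored as a rise in cytosolic IP1, detected by competitive TR-FRET between d2-labelled IP1 and a europium anti-IP1 antibody. M1-expressing CHO cells were stimulated with carbachol for 30 min at 37C, with lithium (50 mM LiCl) present in the buffer.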
Numbers stand for hits; . = inactive; ? = inconclusive; / = no result shown; [ ] = remark or other dose. Unless noted, calls follow the shape of the dose curve; as a rule, active = well fitted curve in the direction sought with a large enough effect; inconclusive = small, poorly fitted or top-dose-only effect, or another doubt; inactive = no such curve, though single readings can be large; an effect the other way counts as inactive or inconclusive.

SMILES	ALOX12 inhib	PNC assembly inh	IMPase Li inh	IMPase inh
O=C(N/N=C\c1ccc([N+](=O)[O-])s1)c1cncc(Br)c1	.	-102	.	/
C[C@@]12CCC(=O)C=C1CC[C@H]1[C@@H]2[C@@H](O)C[C@]2(C)[C@@H]1CC[C@@]2(O)C(=O)CO	.[11.4 µM]	/	/	/
COC(=O)[C@@H](NC(=O)O[C@H]1C(=O)c2cc(OC)ccc2O[C@@H]1c1ccc(OC)c(Br)c1)C(C)C	/	/	.	/
Cc1ccc2[nH]c(=O)c(CN(C(=O)c3cccs3)c3ccccc3)cc2c1	.	-85	?	.
C[C@]12C[C@@](C)(C=C1/C=C/c1ccccc1)C(=O)C[C@H]2c1ccccc1	.	/	.	/
C[C@@H]1CN(C2CCN(Cc3nc(CC4CC4)no3)CC2)C[C@H](C)O1	/	/	.	/
CS(=O)(=O)Nc1ccc(C2=NN(S(C)(=O)=O)C(c3ccc4c(c3)OCO4)C2)cc1 (stereo unspecified)	.	.	.	/
COCC(=O)Nc1ccc(S(=O)(=O)NCCc2ccccc2)cc1	.	-106.5	.	.
O=C(O)CCc1ccc(-c2ccccc2)n1-c1cccc(Br)c1	/	/	/	.
COc1ccc(-n2c(=O)c(C)nc3cnc(Nc4ccccc4)nc32)cc1	.	/	.	/
CN(CCO)C(=O)CCC(=O)Nc1ccc(S(N)(=O)=O)cc1	.	-127	.	.
CC(Sc1cnc2ccccc2n1)C(=O)O (stereo unspecified)	.	.	12.6µM	?
CC(=O)OCc1ccc2c(c1)OCO2	.	/	.	/
O=C(c1c(F)cccc1F)N1CCN(c2ccccc2F)CC1	.	-82	.	.
Cc1ccc(-c2nc3ncccn3c2Nc2ccc3c(c2)OCO3)o1	.	-118.9	.	.
O=C(CSc1nc2c(c(C(F)(F)F)n1)CCc1ccccc1-2)NCc1ccc(F)cc1	.	-119	.	.
CC(C)CCN(C(=S)NC(=O)C1CCCCC1)c1c(N)n(Cc2ccccc2)c(=O)[nH]c1=O	/	/	.	/
Cc1cccn2cc(CNC(=O)C3CCCCC3)nc12	.	-100.0	.	.
COc1ccc(NC(=O)CSc2nc(O)cc(=O)n2-c2ccccc2OC)cc1	7.08µM	.	.	.
O=C(O)c1ccc(C(=O)O)c(C(=O)Nc2ccc3c(c2)Cc2ccccc2-3)c1	.[11.4 µM]	/	.	/
C[C@H]1Cc2c(COc3ccccc3)nc3c(c2CO1)CN(C(=O)c1ccco1)CC3	.[11.4 µM]	/	.	/
Cc1cc(C)cc(SCc2noc(C(=O)NCC3CCCO3)c2C(=O)O)c1 (stereo unspecified)	.	.	.	.
CCOC(=O)CSc1nc2nc(C)cc(C)n2n1	.	.	.	.
O=C(Nc1cc(Cl)ccc1N1CCCCC1)c1cccs1	.	-88.3	.	.
O=C(COC(=O)C1CC2C=CC1C2)Nc1ccc2c(c1)OC(F)(F)O2 (stereo unspecified)	.	-100.0	.	.
SMILES	ALOX12 inhib	PNC assembly inh	IMPase Li inh	IMPase inh
CC(C)(C)NC[C@@H](O)COc1nsnc1N1CCOCC1	.	/	.	/
CC(=O)Nc1ccc(NC(=O)C(Cc2ccccc2)NC(=O)C2CCCCC2)cc1 (stereo unspecified)	.	-119.3	.	.
Cn1cc(-c2nc3cnc(Oc4ccccc4)nc3n(C)c2=O)c2ccccc21	/	/	7.1µM	/
O=C(c1cc(-c2cccnc2)nc2ccc(Br)cc12)N1CCN(c2ncccn2)CC1	.	?	11.2µM	.
Cc1ccc(CNC(=O)C2=NNC(=O)CC2)cc1	.	?	.	/
CCS(=O)(=O)c1nnnn1-c1ccccc1S(C)(=O)=O	.	-116.6	.	.
COc1ccc(-c2cc(C(=O)N/N=C/c3ccc(OC)c(OC)c3)[nH]n2)cc1	.	/	/	/
COc1ccc(OC)c(C2CC(=O)c3c([nH]c(C(=O)OC4CCC(C)CC4)c3C)C2)c1 (stereo unspecified)	/	/	/	.
COc1cccc(C(=O)NC(=S)Nc2ccc(N3CCCC3)cc2)c1	15.8µM	.	.	.
O=C(CC12CC3CC(CC(C3)C1)C2)NCc1ccncc1	.	-84	.	.
Cn1c(=O)c2c(nc(CN3CCN(c4ccccc4F)CC3)n2CCN2CCOCC2)n(C)c1=O	.	-100	.	.
CN(C)Cc1ccc(-c2cc3onc(-c4ccccc4)c3c(=O)n2C)cc1	.[11.4 µM]	/	.	/
CCN(CCCNC(=O)COc1cc(=O)n(CC)c2ccccc12)c1ccccc1	.	-100	.	.
N#Cc1c(N)nc(SCC(=O)NC2CCCCC2)c(C#N)c1-c1ccc(Cl)cc1	.	?	16µM	.
O=C(N/N=C/c1cc(Cl)ccc1O)C(=O)Nc1ccccc1OC(F)(F)C(F)F	.	-90	.	/
O=S(=O)(CCc1ccccc1)c1nnnn1C1CCCCC1	/	/	.	/
CCOCCCNC(=O)c1cc2c(=O)n3cccc(C)c3nc2n1C	.	-115.7	.	.
O=C(Nc1ccc(Cl)c(Cl)c1)Nc1cc(S(=O)(=O)N2CCOCC2)ccc1N1CCCC1	.	.	.	/
CC(C)N1CCN(Cc2cccn2-c2nccs2)CC1CCO (stereo unspecified)	/	/	.	/
N#C/C(=C\NC(=S)c1ccncc1)c1nc2ccccc2s1	.[11.4 µM]	/	.	/
O=C(NCc1ccco1)c1cc2nc(-c3ccc4c(c3)OCO4)cc(C(F)(F)F)n2n1	.	?	.	.
CC(O)CNc1cc(N)c([N+](=O)[O-])cc1[N+](=O)[O-] (stereo unspecified)	.	.	.	/
CCOc1cccc(C2c3c(oc4ccc(F)cc4c3=O)C(=O)N2c2cc(C)ccn2)c1 (stereo unspecified)	/	/	/	.
CCC(Sc1nc(C)cc(=O)[nH]1)C(=O)Nc1nc(-c2ccccc2)cs1 (stereo unspecified)	.	?	.	.
O=C(NC(CCl)c1ccccc1)c1ccc(Cl)cc1 (stereo unspecified)	/	/	.	/
SMILES	ALOX12 inhib	PNC assembly inh	IMPase Li inh	IMPase inh
Cc1ccc(/C=N/n2c(-c3ccncc3)n[nH]c2=S)o1	/	/	.	/
CCOC(=O)/C(=N/Nc1ccccc1)Sc1nnc(CCc2ccccc2)n1-c1ccccc1	.	-134	.	/
CCOc1ccc2nc(SCCNS(=O)(=O)c3ccccc3)sc2c1	.	-113.0	.	/
Cc1ccc(-c2cc(C(=O)Nc3cc(C)ccc3C)[nH]n2)c(O)c1	.	-84	.	.
O=C(NCC1COc2ccccc2O1)c1ccccc1 (stereo unspecified)	.	.	.	.
Cc1cccc(C)c1NC(=O)NC1(C(=O)N2CCOCC2)CCCCC1	/	/	.	/
CC1Cc2ccccc2N1CC(=O)NC(=O)NCc1ccco1 (stereo unspecified)	.	-122	.	.
COc1cc(NS(=O)(=O)c2ccc(OC)c(C)c2C)c(OC)cc1Cl	.	-107.7	.	.
CC(/C=N/Nc1nc(C)cc(C)n1)=C\c1ccc(C(C)C)cc1	.	-113.8	.	/
Brc1ccc(-c2cn3nc4c(nc3n2)CCCC4)cc1	.	-100	.	.
c1cc(CNC23CC4CC(CC(C4)C2)C3)ccn1	/	/	.	/
Cc1ccc(/C=N/NC(=O)c2cccs2)o1	.	-83	.	/
N#Cc1cccc(-c2nccc(NCc3cccnc3)n2)c1	/	/	.	/
O=c1c2cn[nH]c2[nH]c(=S)n1-c1cccc2ccccc12	.	-113.4	?	/
